Screening results as filed in PubChem BioAssay.
Only some compounds are listed: those with a hit (about 4.1% of all), similar ones and a draw of the others.
Mtb UGM inh = inhibitors of M. tuberculosis UDP-galactopyranose mutase; P9WIQ1; purified UGM, fluorescence polarization probe displacement; inhibition, % at 10 µM; 0.06% of 320,000 active; AID 504406; in the data active means inhibition above about 10%, passing the limit was not always enough
GDH-TPI counter-1 = inhibits GDH-TPI coupling enzymes, artifact for Mtb FBA screen | inhibition, % at 4.8 µM | 1.2% of 360,000 active | GDH-TPI coupled enzyme counterscreen, NADH absorbance; in the data active means inhibition above about 30%;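 further: 0% = DMSO wells and 100% = wells lacking the enzyme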
Mtb FBA inh = inhibitors of M. tuberculosis fructose-bisphosphate aldolase. 2.3% of 360,000 active. AID 588726. inhibition, % at 1 µM. purified M. tuberculosis FBA, fluorescence read-out;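 further: 0% = vehicle and 100% = reference inhibitor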
Vc quorum ag = quorum light induction in luxS cqsA deficient V. cholerae. 0.16% of 350,000 active. activation, % at 18.7 µM. AID 588436. V. cholerae BH1578 lux reporter, luminescence, 6 h; in the data active means activation mostly above about 9.7%, no sharp cut-off
RecA splice inh = inhibitors of M. tuberculosis RecA intein splicing; inhibition, % (test concentration not listed); P9WHJ3; cell-free RecA intein splicing, fluorescence; AID 2221; 0.75% of 290,000 active; in the data active means inhibition above about 30%;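 further: 0% = vehicle wells and 100% = reference inhibitor control wells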
Rv3671c protease = Rv3671c (M. tuberculosis) protease inhibition; AID 2606; inhibition, % at 5.96 µM; 0.048% of 320,000 active; in the data active means inhibition above about 38%;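 further: extracellular domain of Rv3671c used as enzyme; 0% = enzyme with DMSO and 100% = no enzyme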
Target sequence (P9WHR9 whole entry, looked up, the tested form may be a part): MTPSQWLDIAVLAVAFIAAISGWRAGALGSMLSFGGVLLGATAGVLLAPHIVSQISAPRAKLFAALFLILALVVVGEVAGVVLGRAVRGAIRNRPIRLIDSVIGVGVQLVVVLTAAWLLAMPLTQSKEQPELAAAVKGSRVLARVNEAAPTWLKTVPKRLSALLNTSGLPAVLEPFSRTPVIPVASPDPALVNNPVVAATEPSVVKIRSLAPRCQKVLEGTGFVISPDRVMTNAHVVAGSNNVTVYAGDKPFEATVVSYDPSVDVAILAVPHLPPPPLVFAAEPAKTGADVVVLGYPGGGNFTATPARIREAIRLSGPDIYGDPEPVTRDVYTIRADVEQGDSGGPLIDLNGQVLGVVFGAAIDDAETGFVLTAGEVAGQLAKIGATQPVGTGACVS
Mtb FBA inh conf = confirmation of M. tuberculosis fructose-bisphosphate aldolase inhibitors | purified M. tuberculosis FBA, fluorescence read-out | inhibition, % at 1 µM | 78% of 5,600 active | shares compounds with Mtb FBA inh;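 further: 0% = vehicle wells and 100% = reference inhibitor wells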
GDH-TPI counter-2 = inhibits GDH-TPI coupling enzymes, flagging Mtb FBA hits; 81% of 5,600 active; inhibition, % at 1 µM; GDH-TPI coupled enzyme counterscreen, fluorescence; shares compounds with Mtb FBA inh; in the data active means inhibition above about 10%
GDH-TPI dose = GDH-TPI dose response counter-screen for Mtb FBA; shares compounds with Mtb FBA inh; GDH-TPI coupled enzyme assay, fluorescence, artifact counterscreen; IC50, µM; 79% of 170 active; call rule not given here
* marks the source's active call; other numbers are inactive results; i = inactive; . = not tested or not shown; + = active, no number. Unless noted, no stated cut-off is given here; in the data, active means inhibition above about 27%; inactive means the rest.

SMILES	Mtb UGM inh	GDH-TPI counter-1	Mtb FBA inh	Vc quorum ag	RecA splice inh	Rv3671c protease	Mtb FBA inh conf	GDH-TPI counter-2	others
Cc1cc(=O)[nH]c2ccc(S(=O)(=O)N3CCOCC3)cc12	1	-4	72*	1	-2	-2	124*	137*
O=C(Nc1ccc(F)cc1)C1CCCN(S(=O)(=O)c2ccc3[nH]c(=O)ccc3c2)C1 (stereo unspecified)	3	1	-1	0	0	0	.	.
CCOC(=O)[C@H]1[C@H]2COc3ccc(Br)cc3[C@H]2N2C(=O)CNC(=O)[C@@]12C	1	-9	0	i	.	-4	.	.
CC(C)c1ccc(NC(=O)Nc2nnc([C@H]3C[C@H](O)[C@@H](CO)O3)s2)cc1	.	-3	-3	i	.	.	.	.
Cc1nc2ccc(S(=O)(=O)CCC(=O)NCc3ccc(Cl)cc3)cc2s1	.	-3	1	0	.	.	.	.
CCC(C)n1c(-c2cccs2)nc2nc3ccccc3nc21 (stereo unspecified)	3	13	53*	.	-16	-8	102*	76*
CCCN(CCC)CCCNC(=O)c1cc2c(=O)[nH]c3ccccc3c2s1	2	9	70*	-1	1	-7	+	194*
O=C(c1cc2c(=O)n3ccccc3nc2s1)N1CCOCC1	1	25	79*	-1	-9	-2	+	+
CCCn1nnnc1SCC(=O)N1CCOCC1	-2	1	0	i	2	-7	.	.
COc1ccc(S(=O)(=O)NCCc2cn3nc(C)c(C)nc3n2)cc1F	-1	9	61*	-2	-166	9	+	149*
Cc1nc2oc3c(=O)[nH]cnc3c2c2c1COC(C)(C)C2	2	5	44*	-1	2	3	13	-5	GDH-TPI dose=4.8*
CCNC(=S)N(CCN(C)C)Cc1cc2cc3c(cc2[nH]c1=O)OCO3	0	14	44*	1	1	-2	58*	43*
O=C(Cc1ccccc1)NCC(=O)OCC(=O)c1ccc(F)cc1	-1	-7	-2	0	-3	0	.	.
O=C(O)/C=C\C(=O)Nc1ccc(Oc2ccccc2)cc1	3	0	-3	-4	.	-3	.	.
O=C(O)c1ccc(NS(=O)(=O)c2ccc(C(=O)Nc3ccccc3)cc2)cc1	-1	13	-1	-2	-4	-3	.	.
O=C(Nc1ccc(S(=O)(=O)Nc2ncccn2)cc1)c1ccccc1NS(=O)(=O)c1ccc(F)cc1	2	5	73*	-1	0	5	-4	-4
CCc1c(C)c2ccc(OCC(N)=O)cc2oc1=O	3	0	88*	i	.	-1	18	6
COc1ccccc1NC(=O)C(C)OC(=O)C1COc2ccccc2O1 (stereo unspecified)	1	-3	-1	i	.	-2	.	.
CC(C)CCNC(=O)COc1ccc2c(c1)C(=O)CC(C)(C)O2	0	12	50*	i	-6	4	+	+
COC(=O)c1sccc1NC(=O)CN(C)NS(=O)(=O)c1ccc(Cl)cc1	1	13	1	i	-2	-10	.	.
Cc1ccc2c(C)c(C)c(=O)n(C)c2c1	.	3	-2	i	.	.	.	.
O=C1N/C(=N/O)S/C1=C/c1cccc([N+](=O)[O-])c1	0	26	3	i	0	3	.	.
CCc1ccccc1N(C(=O)c1snc(C(N)=O)c1N)C(C(=O)NCC1CCCO1)c1ccc(C)o1 (stereo unspecified)	-1	9	49*	0	2	-7	10	-3
Cc1cccc(-c2nc(C#N)c(NCC3CCCO3)o2)c1 (stereo unspecified)	-1	-8	34*	-1	-3	7	109*	88*
COc1ccc(N2C(=O)CSC2c2cccc(F)c2)cc1 (stereo unspecified)	1	-5	39*	i	1	1	181*	154*
SMILES	Mtb UGM inh	GDH-TPI counter-1	Mtb FBA inh	Vc quorum ag	RecA splice inh	Rv3671c protease	Mtb FBA inh conf	GDH-TPI counter-2	others
COc1cccc(C2Nc3ccccc3C(=O)N2Cc2ccccc2)c1 (stereo unspecified)	-3	-1	61*	-1	6	1	24	18*
CCN(CC)CCNC(=O)CN1C(=O)CSc2ccc(S(=O)(=O)N3CCOCC3)cc21	.	8	-2	i	.	.	.	.
Cc1ccc2cc3cc(C(=O)N4CCCCC4C)oc3nc2c1 (stereo unspecified)	1	22	4	-10	-2	-2	.	.
COc1ccc(S(=O)(=O)N2CCCC2=O)cc1N(C)S(C)(=O)=O	1	0	-5	i	-1	.	.	.
C[n+]1c(-c2ccccc2)cc(-c2ccc(Cl)cc2)cc1-c1ccccc1	0	-5	71*	-1	8	-12	79*	69*
COc1ccc2c(C)cc(=O)oc2c1C	-2	2	54*	i	3	8	+	196*
CC(C)(C)c1csc(NC(=O)c2cccnc2Cl)n1	0	3	3	i	-2	5	.	.
CC(C)CNc1oc(-c2ccccc2Cl)nc1C#N	-1	14	11	0	3	-5	.	.
CCOc1ccc(NC(=O)CN(C)C(=O)C2CSC3(C)CCC(=O)N23)cc1OCC (stereo unspecified)	5	8	1	0	.	-6	.	.
CCc1nc2c(OCC3CCCCC3)cccn2c1N(C)C(=O)c1ccccc1F	.	4	-4	-3	.	.	.	.
CCNC(=S)Nc1ccc2c(c1)c(=O)n(C)n2-c1cc(C)cc(C)c1	.	13	8	-1	.	.	.	.
Clc1ccc(/C=C\c2nccc3c2[nH]c2ccccc23)cc1	.	6	54*	0	-9	.	55*	41*
O=C(COc1ccc2c3c(c(=O)oc2c1)CCC3)NCc1ccncc1	-4	9	20	0	-1	5	.	.
Cc1ccccc1Oc1ccc2c(c1)[C@@H]1C[C@H](N(C)C(=O)c3ccco3)[C@H]([C@H](C)O)C(=O)N1CC2	.	4	-1	i	.	.	.	.
Cc1cc(=O)oc2c(C)c(OCC(=O)N3CCN(c4ccccc4)CC3)ccc12	0	20	4	0	0	-1	.	.
O=C(COc1ncnc2scc(-c3ccc(Cl)cc3)c12)NCc1ccco1	0	1	83*	-2	1	-2	5	-2
COc1ccccc1-c1cc(C(F)(F)F)nc(S(=O)(=O)CCCC(=O)O)n1	4	9	1	0	24	-5	.	.
